# Assay results reported in ChEMBL document CHEMBL2218924, “A broad activity screen in support of a chemogenomic map for kinase signalling research and drug discovery” (Biochem J, 2013).
# Molecular target: Platelet-derived growth factor receptor beta (Homo sapiens) (UniProt P09619)
# Settings: at 1 µM
# Chain of Platelet-derived growth factor receptor beta (Homo sapiens) (P09619 whole entry): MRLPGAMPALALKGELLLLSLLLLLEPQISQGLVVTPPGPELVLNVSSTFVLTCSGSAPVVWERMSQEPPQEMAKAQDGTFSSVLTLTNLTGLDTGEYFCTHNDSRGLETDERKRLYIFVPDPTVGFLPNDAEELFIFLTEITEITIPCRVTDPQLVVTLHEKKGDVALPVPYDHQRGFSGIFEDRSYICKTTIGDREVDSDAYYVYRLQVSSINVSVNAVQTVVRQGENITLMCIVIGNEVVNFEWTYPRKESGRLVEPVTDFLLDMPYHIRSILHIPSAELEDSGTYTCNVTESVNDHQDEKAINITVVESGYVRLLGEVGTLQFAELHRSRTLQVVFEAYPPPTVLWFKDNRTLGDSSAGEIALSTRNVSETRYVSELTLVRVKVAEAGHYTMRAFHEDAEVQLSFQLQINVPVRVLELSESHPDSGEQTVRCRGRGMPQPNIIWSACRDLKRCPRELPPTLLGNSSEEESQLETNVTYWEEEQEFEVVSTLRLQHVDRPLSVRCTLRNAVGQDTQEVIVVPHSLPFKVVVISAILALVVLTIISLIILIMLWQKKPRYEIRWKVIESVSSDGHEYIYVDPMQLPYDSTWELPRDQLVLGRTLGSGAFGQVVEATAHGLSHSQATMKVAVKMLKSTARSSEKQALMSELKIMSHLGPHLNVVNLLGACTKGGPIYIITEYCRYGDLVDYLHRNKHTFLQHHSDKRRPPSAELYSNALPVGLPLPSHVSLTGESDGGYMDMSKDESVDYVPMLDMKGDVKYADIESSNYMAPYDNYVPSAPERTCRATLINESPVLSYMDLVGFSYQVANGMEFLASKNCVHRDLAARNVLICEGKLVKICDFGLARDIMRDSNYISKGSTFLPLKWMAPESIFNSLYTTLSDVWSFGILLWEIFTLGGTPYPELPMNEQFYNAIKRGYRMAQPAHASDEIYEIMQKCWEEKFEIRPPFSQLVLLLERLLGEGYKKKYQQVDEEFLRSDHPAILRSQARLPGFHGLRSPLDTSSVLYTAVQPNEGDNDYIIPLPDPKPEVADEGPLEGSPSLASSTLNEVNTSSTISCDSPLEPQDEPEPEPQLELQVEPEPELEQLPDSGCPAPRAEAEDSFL
row,SMILES,residual activity [%]
1,CO[C@H]1C[C@@H]2CC[C@@H](C)[C@@](O)(O2)C(=O)C(=O)N2CCCC[C@H]2C(=O)O[C@H]([C@H](C)C[C@@H]2CC[C@@H](O)[C@H](OC)C2)CC(=O)[C@H](C)/C=C(\C)[C@@H](O)[C@@H](OC)C(=O)[C@H](C)C[C@H](C)/C=C/C=C/C=C/1C,116
2,Cc1cc(Nc2nc(-c3ccccc3)nc3ccccc23)n[nH]1,79
3,c1ccc(-c2n[nH]cc2-c2ccnc3ccccc23)nc1,96
4,O=c1cc(-c2cccc3c2Sc2ccccc2S3)oc(N2CCOCC2)c1,111
5,CO[C@@H]1[C@H](N(C)C(=O)c2ccccc2)C[C@H]2O[C@]1(C)n1c3ccccc3c3c4c(c5c6ccccc6n2c5c31)C(=O)NC4,46
6,Oc1ccc(-c2nc(-c3ccc(F)cc3)c(-c3ccncc3)[nH]2)cc1,111
7,COc1ccc(S(=O)(=O)N(CCO)c2ccccc2CN(C)C/C=C/c2ccc(Cl)cc2)cc1,109
8,Cc1cc2ncc(-c3ccccc3)nc2cc1C,99
9,Cc1cncc2cccc(S(=O)(=O)N3CCCN(C(=O)CN)C[C@H]3C)c12,100
10,CC(=O)c1ccc(N2CCOCC2)cc1O,112
11,O=C1NC(=O)/C(=C/c2ccc3c(c2)OC(F)(F)O3)S1,108
12,CCN(CC)C(=O)c1ccc(Nc2nc(OCC3CCCCC3)c3nc[nH]c3n2)cc1,63
13,Cn1nc2c3c(cccc31)C(=O)c1ccccc1-2,91
14,O=C1Nc2ccccc2/C1=C1/Nc2ccccc2/C1=N\OCCC(O)CO (stereo not given),79
15,O=[N+]([O-])c1ccc(-c2nc(-c3ccc(F)cc3)c(-c3ccncc3)[nH]2)cc1,103
